Screens (PubChem)
Hits are enriched below; roughly 8.9% of the tested compounds scored in any of these assays.
MCF10A rerep: DNA re-replication induction in MCF 10a cells; MCF 10A DNA re-replication, Hoechst nuclear intensity, 48 h; Potency, µM (doses to about 46.1 µM), hits mostly activators; hit rate 2.9% among 350,000; also: nearly all actives have a fitted effect of over 50% in size
SW480 rereplic: induces DNA re-replication in SW480 colon adenocarcinoma cells; Potency, µM (highest dose often 46.1 µM), usual class: activators; hit rate 1.8% among 340,000; SW480 DNA re-replication, Hoechst DNA content imaging, 48 h; AID 624297; also: nearly all actives have a fitted effect of over 55% in size
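First, 250 cells per well were seeded. Next, compound or vehicle (23 nL) was pinned in, plates sat 48 hr at 37 C. Finally Hoechst was added for 40 min before fluorescence scanning.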
D3 antag: antagonists of human D3 dopamine receptor; P35462; D3R cells, DiscoveRx beta-arrestin luminescence, antagonist mode; stronger effect = lower value; max response, negative = inhibition, %; hit rate 2.5% among 360,000; in the data active = max response below about -50%; inconclusive = no clear call, values can overlap the other calls
Target sequence (P35462 whole entry, looked up): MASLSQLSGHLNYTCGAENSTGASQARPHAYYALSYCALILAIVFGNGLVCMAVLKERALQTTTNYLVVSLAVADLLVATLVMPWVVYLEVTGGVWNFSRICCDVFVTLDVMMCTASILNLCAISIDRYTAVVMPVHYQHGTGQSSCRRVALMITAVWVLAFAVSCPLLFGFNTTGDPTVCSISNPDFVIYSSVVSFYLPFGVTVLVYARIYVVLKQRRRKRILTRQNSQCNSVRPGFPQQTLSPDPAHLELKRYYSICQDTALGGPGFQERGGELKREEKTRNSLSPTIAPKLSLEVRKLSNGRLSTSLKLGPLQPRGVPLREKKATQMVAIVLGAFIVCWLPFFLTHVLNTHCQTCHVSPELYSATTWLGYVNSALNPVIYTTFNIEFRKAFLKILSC
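Cells expressing the human receptor were seeded at 1500 cells/well, incubated overnight at 37 degrees C in 5% CO2, then exposed to library compounds with dopamine controls for 90 minutes at 37 degrees C before luminescent detection.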
KB-V1 MDR tox: KB-V1 MDR subline cytotoxicity; KB-V1 MDR cells viability, CellTiter-Glo, 72 h; Potency, µM (highest dose often 46.1 µM), actives largely listed as cytotoxic; hit rate 3.4% among 400,000; AID 1347076; also: nearly all actives have a fitted effect of over 60% in size
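Cytotoxicity via CellTiter-Glo luminescence after 72 h compound exposure at 37 degrees C. Cells: drug-selected KB-V1 line, DMEM phenol-red free plus 10% FBS. Compounds tested at multiple concentrations; normalized data fitted to concentration-effect curves.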
KB-3-1 tox: KB-3-1 parental cell cytotoxicity; hit rate 1.4% among 400,000; Potency, µM (series often up to 46.1 µM), usual class: cytotoxic; AID 1347075; KB-3-1 viability, CellTiter-Glo ATP luminescence, 72 h; also: nearly all actives have a fitted effect of over 60% in size
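Cytotoxicity in the drug-sensitive parental line KB-3-1 was scored as loss of CellTiter-Glo luminescence following 72 h incubation with compound. Values come from curve fitting of normalized concentration-response data.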
DRD3 agonist: agonists of human D3 dopamine receptor. P35462. D3R DiscoveRx beta-arrestin cells, luminescence, 90 min. max activation, %. hit rate 0.58% among 410,000. AID 652048; in the data active = max activation above about 30%
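Agonist mode: compounds and dopamine controls were applied to plated cells for 90 min at 37 degrees C after an overnight attachment at 1500 cells/well. Luminescent read-out followed 30 - 60 minutes at room temperature with DiscoveRx detection reagent.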
Hits are given with their value; 0 = inactive; ? = inconclusive; - = not tested or not shown; [ ] = another dose, or the depositor's remark. Unless noted, calls follow the shape of the dose curve; as a rule, active = well fitted curve in the direction sought with a large enough effect; inconclusive = small, poorly fitted or top-dose-only effect, or another doubt; inactive = no such curve, though single readings can be large; an effect the other way counts as inactive or inconclusive.

SMILES | MCF10A rerep | SW480 rereplic | D3 antag | KB-V1 MDR tox | KB-3-1 tox | DRD3 agonist
Cc1cc(C)cc(N(CC(=O)Nc2c(C)cc(C)cc2C)S(=O)(=O)c2c(C)nn(C)c2C)c1 | - | - | - | 0 | 0 | 78
COC(=O)c1c(C)nc2ccccc2c1C(=O)O | 0 | 0 | 0 | 0 | 0 | 0
CCN(CC)C(=O)Cn1c(=O)n(CCCCCC(=O)NCc2ccccc2Cl)c(=O)c2sccc21 | - | - | - | - | - | 0
Cc1ccc(C(=O)c2cc([N+](=O)[O-])ccc2N2CCOCC2)cc1 | 3.7µM | 3.7µM | 0 | 0.82µM | 2.1µM | 0
COc1ccc(C(=O)c2c(C(F)(F)F)oc3c2C(=O)c2ccccc2C3=O)cc1 | 4.1µM | 5.2µM | ? | ? | ? | 0
C=CCC(CC=C)(CNC(=O)C(=O)Nc1ccc(C(=O)OCC)cc1)c1ccccc1 | - | - | - | - | - | 0
O=C(c1ccccc1Cl)N1CCn2c1nc1ccccc12 | 0 | 0 | 0 | 0 | 0 | 0
COc1ccc(COCC(O)CN2CCc3ccccc3C2)cc1OC (stereo unspecified) | 0 | 0 | -61 | ? | 0 | 0
Cc1ccc(C(=O)c2c(C)oc3c2C(=O)C(=O)c2ccccc2-3)cc1 | 18.4µM | 13µM | 0 | 5.17µM | ? | 0
COc1ccc(NC(=O)c2oc3ccccc3c2NC(=O)C23CC4CC(CC(C4)C2)C3)c(OC)c1 | - | - | - | 0 | 23.1µM | 0
Cc1[nH]c2ccc(C(=O)NCCN3CCCCCC3)cc2c1C | 0 | 0 | -69.5 | 0 | 0 | 0
COc1ccc(/C=N/NC(=O)C[n+]2ccccc2)c(OC)c1 | 1µM | 0 | 0 | ? | 0 | 0
CCn1c(SCC(=O)N2CCN(c3ccc(F)cc3)CC2)nnc1-c1ccncc1 | 0 | 0 | 0 | 18µM | 0 | 0
O=c1[nH]c(/C=C/c2cccc3ccccc23)nc2ccccc12 | ? | ? | 0 | 0 | 0 | 0
Cc1cccc(C(=O)n2nc(-c3ccco3)nc2NCc2ccccc2)c1 | - | - | - | 0 | 0 | 0
CN1CCCN(c2cc(-c3ccc4ccccc4c3)nc3ccnn23)CC1 | - | - | -67 | 0 | 0 | 0
Cc1oc2ncn(C)c(=O)c2c1C(=O)NCc1ccccc1 | - | - | - | 0 | 0 | 0
CCN(CC)CCOC(=O)[C@@H](Cc1cccc2ccccc12)C[C@@H]1CCCO1 | 0 | 0 | - | - | - | -
Cc1cccc(NC(=S)NCCc2ccccc2)n1 | 0[9.22 µM] | ? | ? | ? | 0 | 0
Cc1ccc(S(=O)(=O)ON=C2CCN(S(=O)(=O)c3ccccc3)CC2)cc1 | 0 | 0 | 0 | 0 | 0 | 0
CCOC(=O)C1(S(=O)(=O)c2ccc(Cl)cc2)CCN(Cc2ccc(Cl)cc2)CC1 | 0 | ? | 0 | 8.2µM | ? | 0
CCOC(=O)Cn1nnnc1CN(Cc1ccccc1)Cc1cc2cc(CC)ccc2[nH]c1=O | 10µM | ? | 0 | 0 | 0 | 0
CCN1CCN(c2nc(-c3ccccn3)nc3ccccc23)CC1 | 0 | ? | ? | 5.2µM | 0 | 0
Cc1ccc(-c2cc(C(=O)N(C)Cc3cnn(C)c3C)c3cc(Br)ccc3n2)cc1 | 16.4µM | 0 | 0 | ? | ? | 0
Cn1c(=O)[nH]c(=O)c2c1nc(N1CCCCC1)n2CCCSc1nnnn1-c1ccccc1 | 0 | 0 | 0 | 9.2µM | 0 | 0
SMILES | MCF10A rerep | SW480 rereplic | D3 antag | KB-V1 MDR tox | KB-3-1 tox | DRD3 agonist
O=C(c1cccc(S(=O)(=O)N2CCOCC2)c1)N(Cc1nnc(-c2ccccc2Cl)o1)C1CC1 | 0 | ? | 0 | ? | 0 | 0
C[C@@H]1CN([C@H](C)CO)C(=O)c2c(c3ccccc3n2C)-c2ccccc2CO[C@@H]1CN(C)S(=O)(=O)c1cccs1 | - | - | 0 | 0 | ? | 0
Cn1c(CNc2ccc(Br)cc2)nc2ccccc21 | 0 | 0 | 0 | 15µM | ? | 0
COc1ccc(C(=O)Nc2nnc(SCc3cc(=O)c4cc(C)ccc4[nH]3)s2)cc1OC | - | - | - | 0 | 0 | 0
COc1ccc(NC(=O)CN(C)CC(=O)NC2CCC(C)CC2)cc1 (stereo unspecified) | 0 | 0 | 0 | 21µM | 0 | 0
CC(C)NS(=O)(=O)c1ccc(OCC(=O)Nc2ccccc2F)cc1 | 0 | 0 | 0 | 0 | 0 | 0
COc1ccc(-c2cc(C(=O)Oc3ccc([N+](=O)[O-])cc3)c3ccccc3n2)cc1 | 18.4µM | ? | ? | 0 | 0 | 0
Cc1sc(NC(=O)CSc2ncn(-c3ccccc3)n2)nc1-c1ccccc1 | 0 | 0 | 0 | 23µM | ? | 0
Cc1ccc(NC(=O)CSc2nnc(-c3ccc([N+](=O)[O-])cc3)o2)c(C)c1 | - | - | - | 0 | 0 | 0
COc1ccc(-n2ccn(CC(=O)Nc3ccc(C)cc3C)c(=O)c2=O)cc1 | - | - | - | - | - | 0
Cc1c(CN2CCC(CO)(Cc3cccc(C(F)(F)F)c3)CC2)c2ccccc2n1C | ? | ? | 0 | ? | ? | 0
Cc1cccc(CSc2nc3ccncc3n2CC(=O)Nc2cc(C)cc(C)c2)c1 | ? | 0 | -55 | 0 | 0 | 0
CCOC(=O)c1c(NC(=O)CSc2nc3ccccc3[nH]2)sc2c1CC(C)(C)NC2(C)C | ? | 16µM | 0 | 0 | ? | 0
Cc1ccc(S(=O)(=O)Nc2nc3ccccc3nc2N2CCOCC2)cc1 | 0 | 0 | 0 | 0 | 0 | 0
CCN(CC)S(=O)(=O)c1ccc(O)c(NC(=O)c2cc(-c3cc(OC)c(OC)c(OC)c3)nc3ccccc23)c1 | 18µM | ? | 0 | 0 | 0 | 0
CCN(c1ccccc1)S(=O)(=O)c1cc(C(=O)Nc2ccc(F)c(F)c2)ccc1F | 13µM | ? | 0 | 0 | 0 | 0
Cc1ccc(-n2ncc3c(SCc4ccccn4)ncnc32)c(C)c1 | ? | 0 | 0 | 8.2µM | ? | 0
CCOC(=O)c1ccc([N+](=O)[O-])c(CS(=O)(=O)c2ccc(Cl)cc2)c1 | 20.6µM | 0 | 0 | 0 | 0 | 0
N#C/C(=C\c1ccc(O)c(Br)c1)C(=O)NCc1ccccc1 | 21µM | 8.2µM | 0 | 0 | 0 | 0
CCc1ccc(C2C(C(=O)Nc3ccccc3C)=C(C)Nc3nc(SCc4cccc(OC)c4)nn32)cc1 (stereo unspecified) | - | - | - | 0 | 0 | 0
CCOC(=O)c1sc2nc(C(C)C)c3c(c2c1N)CCC3 | 3.66µM | 18.4µM | 0 | ? | 0 | 0
Cc1[nH]n(-c2ccccc2)c(=O)c1/C=N/Nc1nncc(-c2ccccc2)n1 | 0 | 0 | 0 | ? | 7.31µM | 0
C=C(C)Cn1c2ccc(NC(=O)CCOCC)cc2c(=O)n1C | - | - | 0 | 0 | 0 | 0
CC(C)(C)n1nnnc1C(c1ccccc1)N1CCN(c2ccccn2)CC1 (stereo unspecified) | - | - | 0 | ? | 0 | 0
O=C(O)c1cc(O)c2c(c1)[C@H]([C@H]1c3cc(C(=O)O)cc(O)c3C(=O)c3c(O[C@@H]4OC(CO)C(O)C(O)C4O)cccc31)c1cccc(O[C@@H]3OC(CO)C(O)C(O)C3O)c1C2=O (stereo partly specified) | 0 | 0 | - | - | - | -
COc1ccc(-n2c(CNc3ccc(C)cc3)nnc2SCC(=O)Nc2nc(-c3ccccc3)cs2)cc1 | 15µM | ? | 0 | 0 | 0 | 0
CC(=O)N1CCC2(CC1)OC(=O)C(C)=C2C(=O)Nc1cccc(Cl)c1C | - | - | - | 0 | 0 | 0
